Measured values reported in PubChem BioAssay (EPA / NIEHS).
Active and inactive are the calls of the source. How the source made its calls: active means hit-call score of the fitted dose curve at least 0.9, where 1 is the maximum; inactive means score below 0.9.

Read-out: Cyclin D1 (CCND1), CCND1 (gene 595)
Test: LTEA_HepaRG_CCND1: Life Technologies and Expression Analysis (LTEA) Assay for Cyclin D1 (CCND1) using HepaRG (AID 2283451);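 on AC50: TaqMan qRT-PCR transcript level normalised to ACTB GAPDH and POLR2A housekeeping genes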
Details: mRNA level, 48 h; actives raise or lower the signal
Method: LTEA_HepaRG is a cell based, multiplexed-readout assay that uses HepaRG, a human liver cell line, with measurements taken at 48 hours after chemical dosing on a 96-well plate.LTEA_HepaRG_CCND1 is one of 102 assay component(s) measured in the LTEA HepaRG cell culture assay. It is a marker of Cell proliferation, survival, death.Data from the assay component LTEA_HepaRG_CCND1 was analyzed into 1 endpoint. This assay endpoint, LTEA_HepaRG_CCND1, was analyzed with bidirectional fitting relative to DMSO as the negative control and baseline of activity. Using a type of inducible reporter, measures of mRNA induction for gain or loss-of-signal activity can be used to understand regulation of transcription factor activity. To generalize the intended target to other relatable targets, this assay endpoint is annotated to the cell cycle intended target family, where the subfamily is Cell proliferation, survival, death.
A total of 1060 chemcials from the ToxCast library were tested in eight-point concentration-response experiments. Cell culture and cytotoxicity assays were conducted at Thermo Fisher Scientific's Custom Services facility (Madison, WI). A single lot of human HepaRG cells (Thermo Fisher Scientific, Frederick, MD) was used for the cell culture experiments. 96-well format collagen type I coated plates of human HepaRG cells were prepared using established methods. Briefly, cryopreserved HepaRG cells were thawed, plated at a density of approximately 100,000 cells/well in HepaRG Thaw, Plate, and General Purpose media (HPRG770, Thermo Fisher Scientific), and incubated for 48 hours. 0.5% DMSO was selected as vehicle control to balance the requisite need of DMSO in HepaRG cultures to maintain differentiation (for example, baseline metabolism, proportions of hepatocytes vs. cholangiocytes), while enabling further hepatic receptor pathway activation (for example, PXR and CAR) in response to chemical exposure. 48 hours after plating, the culture medium was replaced with HepaRG Serum-Free Incudtion Media. Cells were exposed to each test chemical in duplicate and maintained in CO2 incubators for another 48 hours. Chemical plates were thawed to room temperature and 200x concentrations of treatment groups were prepared. 8-point conentration-reponse curves were made with the highest exposure at 100 uM, followed by half-log dilutions, all in 0.5% DMSO. Each test plate contained variouse controls, induction positive controls (1mM phenobarbital), cytotoxicity positive controls ([…] aflatoxin B1), vehicle controls (0.5% DMSO), and total lysis controls (0.5% DMSO). Cell morphology images were taken using an Essen IncuCyte FLR automated microscope, with six 96-well plates imaged in about 24 minutes. Images were captured and exported and JPEG files. Spent culture media was transfered to black-well plates for the LDH assay, and remaining media was sorted at -80 C for later use. Cells were treated with RLT buffer and frozen until shipped for gene expression analysis. Total RNA was isolated from the cell suspension in 75 uL of Buffer RLT (Qiagen, Germantown, MD 20874) by Quintiles/Expression Analysis (Durham, NC) using a custom isolation procedure. Total RNA from each plate well was transferred to a preamplification plate. Fluidigm's 96.96 Dynamic ArrayTM (Fluidigm, Amsterdam, the Netherlands) technology was used for gene expression analyses by quantitative reverse transcription polymerase chain reaction (qRT-PCR, performed by Quintiles/Expression Analysis, Durham, NC)89. Standard TaqManTM Assays (Applied Biosystems/ThermoFisher Scientific, Foster City, CA) were used to assess the expression of 93 genes selected based on their selectivity and sensitivity to important hepatic receptors known to be modulated by environmental chemicals; importance in human hepatocyte functionality; and hepatotoxicity. […]

| Compound | outcome | AC50 |
| --- | --- | --- |
| CCCCCCCCCCCC(=O)OC | inactive | – |
| O=c1[nH]cc(F)c(=O)[nH]1 | inactive | – |
| CC1(C)CC(N=C=O)CC(C)(CN=C=O)C1 (stereo not given) | inactive | – |
| CC(C)c1ccc(C(=O)N=C(N)N)cc1S(C)(=O)=O | – | 493 nM (active) |
| COc1cc(C=O)ccc1O | inactive | – |
| CC=Cc1ccc(O)c(OC)c1 | inactive | – |
| CNCc1cc(F)ccc1Oc1ccc(Cl)c(Cl)c1 | inactive | – |
| Cc1ccc(C)c(C)c1 | inactive | – |
| CCCCCC(=O)O | inactive | – |
| COc1ccc(C)cc1N | inactive | – |
| COCCOC[C@H](CC1(C(=O)NC2CCC(C(=O)O)CC2)CCCC1)C(=O)Oc1ccc2c(c1)CCC2 (stereo not given in full) | – | 204 nM (active) |
| NC(=O)Cn1c(=O)cc(CCN2CCN(c3nccc4sccc34)CC2)c2ccc(F)cc21 | inactive | – |
| CCc1c(C(=O)NN2CCCCC2)nn(-c2ccc(Cl)cc2Cl)c1-c1ccc(Br)cc1 | inactive | – |
| Clc1cc(Cl)c(Cl)cc1Cl | inactive | – |
| Nc1ccc(S(=O)(=O)c2ccc(N)cc2)cc1 | inactive | – |
| CC(=O)OCCOCCOCCOC(C)=O | inactive | – |
| Cc1nc(-c2ccc3c(c2)CCN(CCC2CCC(NC(=O)/C=C/c4ccc(F)cc4)CC2)CC3)no1 (stereo not given) | inactive | – |
| CCOc1ccc2c(c1)C(C)=CC(C)(C)N2 | inactive | – |
| Cc1cccc(Nc2cc(Cl)nc(SCC(=O)O)n2)c1C | inactive | – |
| CCCCCCCCCCO | inactive | – |

| Compound | outcome | AC50 |
| --- | --- | --- |
| CCCCCCCCCCCCCCCCCC(=O)O | inactive | – |
| COc1cc(S(=O)(=O)O)c(C)cc1N=Nc1c(O)ccc2cc(S(=O)(=O)O)ccc12 | inactive | – |
| NCC1(Cc2noc(=O)[nH]2)CCCCC1 | inactive | – |
| COCCOCCOC | inactive | – |
| COC(=O)c1ccc(O)cc1 | inactive | – |
| CCNc1cccc(C)c1 | inactive | – |
| NCCO | inactive | – |
| Cc1cc(NC(=O)C(=O)O)cc(C)c1Oc1ccc(O)c2c1CCC2 | inactive | – |
| NS(=O)(=O)c1cc2c(cc1Cl)NCNS2(=O)=O | inactive | – |
| Nc1ccc2c(c1)C(=O)c1ccccc1C2=O | – | 1190 nM (active) |
| CC(=O)OC/C=C(\C)CCC=C(C)C | inactive | – |
| Cc1ccccc1Cl | inactive | – |
| CCCCCCCC=O | inactive | – |
| CC(C)(C)c1cc(O)c(C(C)(C)C)cc1O | inactive | – |
| CC(=O)Oc1ccccc1C(=O)O | inactive | – |
| CCCCCCCCCCCCCCCC | inactive | – |
| CCCCCCOCCO | inactive | – |
| CCCCN(CCCC)CCCC | inactive | – |
| Cc1oc(-c2ccccc2)nc1CCOc1cccc2c1ccn2CCC(=O)O | – | 50000 nM (active) |
| CCCCCCCCCCC | inactive | – |
